Bioassay records: PubChem BioAssay, National Center for Advancing Translational Sciences (NCATS)
DT40 TDP1 no CPT – qHTS for Inhibitors of human tyrosyl-DNA phosphodiesterase 1 (TDP1): qHTS in cells in absence of CPT; DT40 Tdp1-/- hTDP1 cells, no CPT, ATP luminescence, 48 h; actives 15% (n = 420,000); Potency, µM (highest dose often 46.2 µM), inactives show at the highest dose activity change, negative = growth inhibition, most hits filed as inhibitors; AID 686978, 2013; note: nearly all actives have a fitted effect of over 55% in size
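Growth of hTDP1-complemented DT40 Tdp1-knockout cells is measured by ATP luminescence after at least 48 hr compound exposure at 37 °C, with DMSO substituting for the 20 nM CPT used in the parallel screen.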
TDP1 cell CPT – DT40-hTDP1 cell growth loss with CPT | chicken DT40 Tdp1-/-;hTDP1 cells + 20 nM CPT, ATP luminescence, 48 h | Potency, µM (doses to about 46.2 µM), inactives show at the top dose activity change, negative = growth inhibition, actives largely listed as inhibitors | actives 12% (n = 420,000); note: nearly all actives have a fitted effect of over 55% in size
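Chicken DT40 Tdp1-/- cells complemented with human TDP1, 400 cells/well, exposed to compounds plus 20 nM camptothecin for at least 48 h at 37 C; viability read as ATP content by CellTiter-Glo luminescence.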
HT1080-NT tox – kills 2HG-producing HT-1080-NT fibrosarcoma cells; actives 1.6% (n = 360,000); AID 686970; HT-1080-NT fibrosarcoma viability, CellTiter-Glo ATP luminescence, 48 h; Potency, µM (doses to about 46.1 µM), inactives show top-dose activity, negative = less viability, most hits filed as cytotoxic;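 note: NT is the 2HG producing partner of a matched IDH1 knockdown line; 0% = DMSO-treated cells and -100% = media-only wells without cells; nearly all actives have a fitted effect of over 55% in size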
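Viability by CellTiter-Glo luminescence after 48 h compound exposure at 37C of HT-1080-NT cells (750/well, RPMI, 5% FBS). % activity scaled between DMSO wells and medium-only wells, then curve-fitted and categorized by curve class.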
KB-V1 cytotox – kills drug-selected multidrug resistant KB-V1 cells; KB-V1 MDR cells viability, CellTiter-Glo, 72 h; Potency, µM (doses to about 46.1 µM), actives largely listed as cytotoxic; actives 3.4% (n = 400,000); note: nearly all actives have a fitted effect of over 60% in size
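Potencies derive from concentration-effect curves fitted to normalized luminescence (CellTiter-Glo) of KB-V1 cells treated for 72 h at 37 degrees C in phenol-red-free DMEM containing 10% FBS.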
HT1080 IDH1KD tx – toxicity to HT-1080 IDH1 knockdown cells (counter line); actives 2% (n = 360,000); Potency, µM (top dose mostly 46.1 µM), without a hit: top-dose activity, negative = toxicity, most hits filed as cytotoxic; HT-1080 IDH1 knockdown viability, ATP luminescence, 48 h;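 note: 0% = DMSO wells and -100% = cell-free medium wells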
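Using the IDH1-knockdown HT-1080 line run in the same batch and compound series as the NT line, viability after 48 h at 37 °C was determined by CellTiter-Glo luminescence and expressed as % activity.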
KB-3-1 cytotox – kills parental KB-3-1 adenocarcinoma cells; KB-3-1 viability, CellTiter-Glo ATP luminescence, 72 h; Potency, µM (top dose mostly 46.1 µM), actives largely listed as cytotoxic; actives 1.4% (n = 400,000); AID 1347075; note: nearly all actives have a fitted effect of over 60% in size
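Luminescent ATP read-out (CellTiter-Glo) measures survival of drug-naive KB-3-1 cells after 72 h compound exposure at 37 °C. Titration series was screened from lowest to highest concentration, with DMSO vehicle plates as background controls.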
Numbers without * were called inactive; i = inactive; ? = inconclusive; nt = no result shown. An excerpt weighted towards active compounds, which were near 19% of everything screened. Calls come from the whole dose curve; as a rule, active = well fitted curve in the direction sought with a large enough effect; inconclusive = small, poorly fitted or top-dose-only effect, or another doubt; inactive = no such curve, though single readings can be large; an effect the other way counts as inactive or inconclusive. Unless noted, % is set by controls: 0 for no effect and ±100 for the full control effect; potency is the fitted concentration of half-maximal effect.

SMILES	DT40 TDP1 no CPT	TDP1 cell CPT	HT1080-NT tox	KB-V1 cytotox	HT1080 IDH1KD tx	KB-3-1 cytotox
CNC(=S)Nc1cccc(-c2cnc3ccccc3n2)c1	?	?	-7.9%	?	-20.5%	?
COCCNC(=O)CCCn1c(=O)c2ccccc2n(Cc2ccccc2C#N)c1=O	14.6%	9.9%	-1.7%	i	3.1%	i
COc1ccc(C2C(C(=O)Nc3cccc(C)n3)c3ccccc3C(=O)N2C)cc1 (configuration not stated)	-9.1%	-3.8%	-13.1%	i	0.4%	i
CC(C)Oc1ccc(CNC(=O)C(C)n2ccc3cc(S(=O)(=O)N4CCCCCC4)ccc32)cc1 (configuration not stated)	20.6µM*	?	nt	i	nt	i
COc1cc(C2C(C(=O)Nc3ccccc3C)=C(C)Nc3ncnn32)ccc1OCC(N)=O (configuration not stated)	-1.1%	-7.4%	nt	?	nt	i
COc1ccc(CCNC(=O)C(=O)c2cn(CC(=O)N3CCCC3)c3ccccc23)cc1OC	20.6µM*	-8.7%	-3.5%	?	5.3%	i
CCOC(=O)N1CCN(Cc2nc3c(c(=O)n(C)c(=O)n3C)n2CCCc2ccccc2)CC1	-30.0%	?	-7.2%	9.2µM*	-3.7%	?
CCOc1cc(NS(C)(=O)=O)c(OCC)cc1NC(=O)c1cccs1	?	-26.2%	3.5%	9.2µM*	6.5%	?
Cc1ccc(-c2nc(-c3cc4cc(Cl)ccc4oc3=O)sc2C)cc1	?	-11.2%	nt	i	nt	?
COC(=O)c1ccc2nc(-c3ccc(Cl)cc3)c(Cc3ccccc3OC)n2c1	-22.1%	-13.3%	-3.1%	i	-6.3%	i
CCc1cc2c(cc3c(=O)n(CC(=O)NC4CCCCC4)nc(CC)n32)s1	-21.6%	-4.3%	nt	nt	nt	nt
CCCCCCCCS(=O)C1CCS(=O)(=O)C1 (configuration not stated)	?	-19.0%	-3.7%	i	-0.1%	i
N#CN=C1SCCS1	14.6µM*	9.2µM*	0.0%	i	0.6%	i
COc1ccc(N2CC(NC(=O)C(c3ccccc3)c3ccccc3)CC2=O)cc1OC (configuration not stated)	?	?	nt	i	nt	i
COc1cccc(NC(=O)N(C)C[C@H]2Oc3ncc(Br)cc3C(=O)N([C@H](C)CO)C[C@H]2C)c1	?	-0.2%	6.0%	i	0.3%	i
Cn1c(C(=O)Nc2ccc3c(c2)OCCO3)cc2c(=O)n(C)c3ccccc3c21	11.6µM*	13µM*	-26.6%	?	-28.3%	i
Cc1cc2[nH]c(=O)c(=O)[nH]c2cc1S(=O)(=O)Nc1cccc(C(F)(F)F)c1	-0.6%	0.7%	nt	i	nt	i
COc1ccc(OC)c(/C=N\NC(=O)c2ccc(-c3ccccc3)cc2)c1	-13.6%	?	3.5%	i	14.9%	i
C(=C\c1cccc2ccccc12)/c1nnc(-c2cccs2)o1	?	29.1µM*	-2.2%	i	-16.8%	i
O=c1c2cnn(-c3ccccc3)c2ncn1Cc1ccccc1	?	1.8%	-7.8%	20.6µM*	-17.1%	i
COc1ccc(N(Cc2cc3ccccc3[nH]c2=O)S(=O)(=O)c2ccccc2)cc1	18.4µM*	?	?	?	?	?
O=[N+]([O-])c1cc(Cl)c2cccnc2c1O	18.4µM*	?	?	?	?	?
Nc1nn(-c2ccccc2)c(N)c1N=Nc1ccccc1F	13µM*	9.2µM*	8.2µM*	4.61µM*	5.8µM*	?
